Reference: PubChem BioAssay AID1008 (NMMLSC, 2008)
Hit rate of the full screen: of about 190,000 compounds, about 240 (0.13%) were called active. No stated cut-off is given here; in the data, active means inhibition above about 40%. Only a selection was taken, and actives are over-represented in it overall.

Molecular target: Bcl-2-related protein A1 (Homo sapiens) (UniProt Q16548)
Experiment: Bfl-1/Bim complex disruptors – biochemical, multiplexed, bead-based flow cytometry, primary screen (AID 1008);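 further: 0% = wells without compound plus tracer and 100% = blocker peptide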
Conditions: Bim-Bfl-1 binding inhibition, at 10 µM, active compounds read high

Bcl-2-related protein A1 (Homo sapiens), sequence (Q16548 whole entry, looked up): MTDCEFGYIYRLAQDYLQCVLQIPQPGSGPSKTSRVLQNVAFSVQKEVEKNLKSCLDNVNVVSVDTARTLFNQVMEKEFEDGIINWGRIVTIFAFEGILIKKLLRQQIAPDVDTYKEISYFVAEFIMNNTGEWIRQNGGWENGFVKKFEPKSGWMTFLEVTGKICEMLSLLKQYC

inhibition, inactive:
COc1ccc(-c2ccc(CCC(=O)O)n2-c2ccc(O)cc2)cc1 5%, COc1cc2sc(C)nc2cc1C 2%, O=C(CC1SC(=Nc2ccccc2)N(Cc2ccccn2)C1=O)Nc1cccc(Cl)c1 (configuration not stated) 11%, CCOC(=O)N1CCC(NC(=O)C(NS(=O)(=O)c2ccc3c(c2)CCN3C(=O)CC)C(C)C)CC1 (configuration not stated) -4%, CC(C)Cn1c(N)c(C(=O)COC(=O)CN2C(=O)C3CC=CCC3C2=O)c(=O)n(C)c1=O (configuration not stated) -8%, CC(/C=N/NC(=O)c1ccncc1)=C\c1ccco1 -1%, O=C1N/C(=C/c2cccn2-c2ccccc2)C(=O)N1c1cccc(Cl)c1 -2%, CCc1nnc(NC(=O)/C=C/c2ccc(C)o2)s1 -1%, Clc1ccc(CSc2nnc(/C=C/c3ccccc3)o2)c(Cl)c1 -12%, Cc1ccc(SCCC(=O)NCc2ccccn2)cc1 4%, CC1CCN(S(=O)(=O)c2ccc(S(=O)(=O)NCc3cccnc3)cc2)CC1 6%, CCC(O)C1CCN(Cc2cn(-c3ccc(OC)cc3)nc2-c2cccc(F)c2)CC1 (configuration not stated) -8%, CC(OC(=O)c1ccccc1OCc1ccc(Cl)cc1)C(N)=O (configuration not stated) -4%, Cc1cc([N+](=O)[O-])ccc1NC1CCCC1 -7%, Cc1cc(Cl)c(S(=O)(=O)Nc2ccc3c(c2)OCCO3)cc1OCC(N)=O -2%, OC1CCCN(c2ncnc3c2nnn3Cc2c(F)cccc2Cl)C1 (configuration not stated) 4%, Cc1cc(NC(=O)CSc2nnc(Nc3ccccc3F)s2)no1 -8%, O=C(COC(=O)/C(=C/c1cccs1)c1cccs1)NCc1ccccc1Cl 0%, CC1CCCN(S(=O)(=O)c2ccc(N(C(=O)c3cnccn3)C(C(=O)NC3CCCCC3)c3cccs3)cc2)C1 (configuration not stated) -2%, CCN(CCn1cccn1)Cc1nc(-c2ccc(C(=O)OC)cc2)no1 -5%, CN(c1ccc(C(=O)NCc2ccccn2)cc1)S(C)(=O)=O -18%, C=CCOCCN(C)C1=NS(=O)(=O)c2ccccc21 -4%, O=C(Nc1nc(-c2cccnc2)cs1)c1ccccc1F -9%, CCOC(=O)C1(Cc2cccc(OC)c2)CCCN(S(=O)(=O)c2cccnc2)C1 (configuration not stated) -2%, C=CCNc1nc(Nc2ccc(Cl)cc2)nc(OC)n1 -6%, O=C(CCN1C(=O)c2ccccc2C1=O)C1=NN[C@@H]2C(=O)N(c3ccc(F)cc3)C(=O)[C@H]12 -9%, O=C(/C=C/c1ccc(Cl)cc1)N1CCN(c2ccccc2[N+](=O)[O-])CC1 2%, Cc1ccc(/C=N/NC(=O)Cn2ccc(C(F)(F)F)n2)o1 -3%, CC1CCN(C2=NC(=O)/C(=C/c3cn[nH]c3-c3ccccc3)S2)CC1 -13%, Cc1cc(/C=N/NC(N)=O)c(C)n1C1CCCCC1 16%, COc1cccc(-n2c(=S)sc3c(=O)n(-c4ccccc4OC)c(SCC4OCCO4)nc32)c1 -3%, COc1cc(/C=N/NC(=S)Nc2cccnc2)cc(OC)c1O 7%, CCO[C@H]1OC(C(=O)N2CCCCCCC2)=C[C@@H](c2ccc(C(F)(F)F)cc2)[C@@H]1CCCO -7%, COc1cccc(NC(=O)Cn2c3ccccc3c3nc4n(c(=O)c32)CCS4)c1 2%, CC(=O)C1=C(C)NC2=C(C(=O)CC(C)(C)C2)C1C (configuration not stated) -2%, CCN(CC)S(=O)(=O)c1ccc(Cl)c(C(=O)NC(C)C(c2cccs2)N2CCCC2)c1 (configuration not stated) -5%, Cc1ccccc1NC(=O)CN1C(=O)N/C(=C\c2cccn2-c2cccc(C(=O)O)c2)C1=O -3%, COc1cc(NC(=S)NCCSc2ccc(C)cc2)cc(OC)c1 -1%, Cc1ccc(C2=N/C(=C\c3ccc(OS(=O)(=O)c4ccc(C)cc4)cc3)C(=O)O2)cc1 -2%, CC1Cc2ccccc2N1C1=CC(=O)CC(C)(C)C1 (configuration not stated) -4%, Cc1cc(OC(=O)c2ccccc2)c([N+](=O)[O-])c(=O)[nH]1 -5%, CC1CCCCC1NC(=O)CO/N=C/c1ccc(OC(F)F)cc1 (configuration not stated) -7%, O=C(Cn1nc(CNc2ccc(Cl)cc2)[n+]2c1CCCCC2)c1ccc(Cl)cc1 -16%, N#C/C(=C(\O)C(F)(F)F)c1nnc2n1CCCCC2 -5%, Nc1nc(SCc2ccc([N+](=O)[O-])cc2)c2ncn(C3OC(CO)C(O)C3O)c2n1 (configuration not stated) -10%, C/C(=N\NC(=O)COc1c(C)cccc1C)c1cccs1 -7%, CC(=O)Nc1ccc(NC(=O)COc2ccc(S(=O)(=O)NC(C)c3ccccc3)cc2)cc1 (configuration not stated) -5%, CCOC(=O)c1ccccc1NC(=O)CSc1nc2ccccc2c(=O)[nH]1 -3%, O=C(O)c1cccc(S(=O)(=O)Nc2ccc(O)cc2Sc2nc3ccccc3s2)c1 7%, Cc1cc(/C=C2/NC(=O)NC2=O)c(C)n1-c1cccnc1 -4%, Cn1c(=O)c2c(ncn2CC(=O)N/N=C/c2cn[nH]c2-c2ccc(F)cc2)n(C)c1=O -3%, N=c1c2c3c(sc2ncn1N)CCCC3 -7%
